Data: PubChem BioAssay AID1159580 (chemical genetic matrix, 2015)
The campaign covered roughly 5,500 compounds. About 2,000 (36%) were called active. Inconclusive results (about 18%) are left out. No stated cut-off is given here; in the data, active means normalized growth mostly below about 0.91 (no sharp cut-off); inconclusive means no clear call, values can overlap the other calls; inactive means mostly above about 0.92. This is one part of the list.

Assay: chemical genetic growth profiling, strain panel (AID 1159580);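 further: tested at 20 µM; growth read once vehicle control cultures reached saturation at 30 °C; 1 = growth at the plate median or of vehicle wells; lower values mean less growth of the strain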
Conditions: growth OD

Measured: normalized growth

CCCCCCc1ccc(O)cc1O
inactive: S. cerevisiae deletion strains, locus YJL187C, strain SWE1, active compounds read low 0.952 | S. cerevisiae deletion strains, locus YJR043C, strain POL32, active compounds read low 0.876 | S. cerevisiae deletion strains, locus YKL068W, active compounds read low 0.967 | S. cerevisiae deletion strains, locus YKL085W, strain MDH1 (second series), active compounds read low 0.954 | S. cerevisiae deletion strains, locus YKL085W, strain MDH1, active compounds read low 0.954 | S. cerevisiae deletion strains, locus YKL190W, strain CNB1, active compounds read low 0.944 | S. cerevisiae deletion strains, locus YKR026C, strain gcn3, active compounds read low 0.972 | S. cerevisiae deletion strains, locus YKR091W, strain srl3, active compounds read low 0.973 | S. cerevisiae deletion strains, locus YLL001W, strain dnm1, active compounds read low 0.935 | S. cerevisiae deletion strains, locus YLL041C, strain sdh2, active compounds read low 0.973 | S. cerevisiae deletion strains, locus YLR058C, strain SHM2, active compounds read low 0.915 | S. cerevisiae deletion strains, locus YLR102C, strain apc9, active compounds read low 0.955 | S. cerevisiae deletion strains, locus YLR268W, strain sec22, active compounds read low 0.913 | S. cerevisiae deletion strains, locus YLR342W, strain FKS1 (second series), active compounds read low 0.87 | S. cerevisiae deletion strains, locus YLR342W, strain FKS1, active compounds read low 0.973 | S. cerevisiae deletion strains, locus YLR357W, strain rsc2, active compounds read low 1.07 | S. cerevisiae deletion strains, locus YLR370C, strain arc18, active compounds read low 0.925 | S. cerevisiae deletion strains, locus YLR384C, strain iki3, active compounds read low 0.997 | S. cerevisiae deletion strains, locus YML016C, strain PPZ1, active compounds read low 0.947 | S. cerevisiae deletion strains, locus YML124C, strain tub3, active compounds read low 0.934 | S. cerevisiae deletion strains, locus YMR125W, strain sto1, active compounds read low 1.04 | S. cerevisiae deletion strains, locus YMR129W, active compounds read low 0.976 | S. cerevisiae deletion strains, locus YMR231W, strain pep5, active compounds read low 0.999 | S. cerevisiae deletion strains, locus YNL209W, strain ssb2, active compounds read low 0.972 | S. cerevisiae deletion strains, locus YNL250W, strain rad50, active compounds read low 0.986 | S. cerevisiae deletion strains, locus YNL271C, strain bni1, active compounds read low 0.952 | S. cerevisiae deletion strains, locus YNL322C, strain KRE1 (second series), active compounds read low 0.927 | S. cerevisiae deletion strains, locus YNR049C, strain mso1, active compounds read low 0.978 | S. cerevisiae deletion strains, locus YOL012C, strain htz1 1.21 | S. cerevisiae deletion strains, locus YOR061W, strain CKA2, active compounds read low 0.962 | S. cerevisiae deletion strains, locus YOR069W, strain VPS5, active compounds read low 0.97 | S. cerevisiae deletion strains, locus YOR070C, strain gyp1, active compounds read low 0.95 | S. cerevisiae deletion strains, locus YOR080W, strain dia2, active compounds read low 0.969 | S. cerevisiae deletion strains, locus YOR083W, strain WHI5, active compounds read low 0.908 | S. cerevisiae deletion strains, locus YOR136W, strain idh2, active compounds read low 0.928 | S. cerevisiae deletion strains, locus YOR265W, strain rbl2, active compounds read low 0.957 | S. cerevisiae deletion strains, locus YOR316C, strain cot1, active compounds read low 0.956 | S. cerevisiae deletion strains, locus YPL106C, strain sse1, active compounds read low 1.05 | S. cerevisiae deletion strains, locus YPL241C, strain CIN2, active compounds read low 0.953 | S. cerevisiae deletion strains, locus YPR119W, strain clb2, active compounds read low 0.956 | S. cerevisiae deletion strains, locus YPR141C, strain kar3, active compounds read low 0.963 | S. cerevisiae strains, strain wild type, active compounds read low 0.926
active: S. cerevisiae deletion strains, locus YJR066W, strain TOR1, active compounds read low 0.813 | S. cerevisiae deletion strains, locus YKL009W, strain mrt4, active compounds read low 0.868 | S. cerevisiae deletion strains, locus YKL160W, strain elf1, active compounds read low 0.901 | S. cerevisiae deletion strains, locus YKR001C, strain vps1, active compounds read low 0.325 | S. cerevisiae deletion strains, locus YLL026W, active compounds read low 0.915 | S. cerevisiae deletion strains, locus YLR027C, strain aat2, active compounds read low 0.855 | S. cerevisiae deletion strains, locus YLR039C, strain RIC1, active compounds read low 0.291 | S. cerevisiae deletion strains, locus YLR113W, strain HOG1, active compounds read low 0.744 | S. cerevisiae deletion strains, locus YLR221C, strain rsa3, active compounds read low 0.824 | S. cerevisiae deletion strains, locus YLR258W, strain gsy2, active compounds read low 0.891 | S. cerevisiae deletion strains, locus YLR262C, strain YPT6 (second series), active compounds read low 0.582 | S. cerevisiae deletion strains, locus YLR262C, strain YPT6, active compounds read low 0.449 | S. cerevisiae deletion strains, locus YLR320W, strain mms22, active compounds read low 0.74 | S. cerevisiae deletion strains, locus YLR330W, strain CHS5, active compounds read low 0.872 | S. cerevisiae deletion strains, locus YLR371W, strain rom2, active compounds read low 0.622 | S. cerevisiae deletion strains, locus YLR418C, strain cdc73, active compounds read low 0.767 | S. cerevisiae deletion strains, locus YML032C, strain rad52, active compounds read low 0.784 | S. cerevisiae deletion strains, locus YML120C, strain ndi1, active compounds read low 0.836 | S. cerevisiae deletion strains, locus YMR058W, strain fet3, active compounds read low 0.881 | S. cerevisiae deletion strains, locus YMR078C, strain ctf18, active compounds read low 0.912 | S. cerevisiae deletion strains, locus YMR205C, strain PFK2, active compounds read low 0.749 | S. cerevisiae deletion strains, locus YMR223W, strain ubp8, active compounds read low 0.801 | S. cerevisiae deletion strains, locus YMR307W, strain GAS1, active compounds read low 0.563 | S. cerevisiae deletion strains, locus YNL067W, strain RPL9B, active compounds read low 0.779 | S. cerevisiae deletion strains, locus YNL071W, strain lat1, active compounds read low 0.64 | S. cerevisiae deletion strains, locus YNL183C, strain NPR1, active compounds read low 0.813 | S. cerevisiae deletion strains, locus YNL233W, strain BNI4, active compounds read low 0.858 | S. cerevisiae deletion strains, locus YNL248C, strain rpa49, active compounds read low 0.84 | S. cerevisiae deletion strains, locus YNL298W, strain CLA4, active compounds read low 0.831 | S. cerevisiae deletion strains, locus YNL307C, strain MCK1, active compounds read low 0.322 | S. cerevisiae deletion strains, locus YNR052C, strain pop2, active compounds read low 0.77 | S. cerevisiae deletion strains, locus YOL147C, strain pex11, active compounds read low 0.803 | S. cerevisiae deletion strains, locus YOR001W, strain rrp6, active compounds read low 0.876 | S. cerevisiae deletion strains, locus YOR106W, strain vam3, active compounds read low 0.837 | S. cerevisiae deletion strains, locus YOR144C, strain elg1, active compounds read low 0.861 | S. cerevisiae deletion strains, locus YOR184W, strain ser1, active compounds read low 0.685 | S. cerevisiae deletion strains, locus YOR231W, strain MKK1, active compounds read low 0.801 | S. cerevisiae deletion strains, locus YOR270C, strain vph1, active compounds read low 0.73 | S. cerevisiae deletion strains, locus YOR290C, strain snf2, active compounds read low 0.819 | S. cerevisiae deletion strains, locus YPL051W, strain arl3, active compounds read low 0.705 | S. cerevisiae deletion strains, locus YPL078C, strain atp4, active compounds read low 0.891 | S. cerevisiae deletion strains, locus YPL240C, strain hsp82, active compounds read low 0.924 | S. cerevisiae deletion strains, locus YPL256C, strain CLN2, active compounds read low 0.782 | S. cerevisiae deletion strains, locus YPR163C, strain tif3, active compounds read low 0.906 | S. cerevisiae deletion strains, locus YPR167C, strain met16, active compounds read low 0.868 | S. cerevisiae deletion strains, strain wtn01, active compounds read low 0.768
